In PMC4081100, “A DNA-binding-site landscape and regulatory network analysis for NAC transcription factors in Arabidopsis thaliana” one finds binding signal data, which are given here for 8 sequences.

Test in all cases: universal protein binding microarray (PBM); transcription factors of Arabidopsis thaliana; high values mean tight binding
For one test, the target named is T1, GST-ANAC092(1-176) (Arabidopsis thaliana, UniProt Q9FKA0 1-176).
T1 sequence: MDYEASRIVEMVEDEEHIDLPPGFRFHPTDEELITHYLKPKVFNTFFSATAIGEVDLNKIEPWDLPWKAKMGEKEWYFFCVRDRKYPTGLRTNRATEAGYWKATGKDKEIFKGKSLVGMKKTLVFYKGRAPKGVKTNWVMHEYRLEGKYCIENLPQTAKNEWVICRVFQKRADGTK
The conditions noted are these: protein: recombinant; tags: GST; chain copies: 2; dsDNA, one strand shown. Put shortly:
(§1)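 Binding is expressed as the normalised enrichment score (E-score). Proteins carrying a GST tag, whether NAC-domain, full-length or DNA-binding-domain forms, were induced in cells, and zinc acetate was added for zinc-finger proteins. After purification on glutathione–Sepharose 4B and quantification by A280 or anti-GST western blot, each was applied in duplicate at 200 to 500 nM final to custom all-10-mer Agilent 4 × 180K arrays made double-stranded by primer extension. Gapped and ungapped 8-mers were scored.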

Another test deals with T2, GST-ANAC019 NAC domain (Arabidopsis thaliana, UniProt Q9C932 14-162).
T2 sequence: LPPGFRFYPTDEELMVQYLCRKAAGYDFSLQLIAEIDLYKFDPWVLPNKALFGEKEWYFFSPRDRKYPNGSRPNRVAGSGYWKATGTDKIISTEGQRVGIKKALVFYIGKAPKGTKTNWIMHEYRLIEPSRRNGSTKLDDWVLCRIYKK
The conditions noted are these: protein: recombinant; tags: GST; chain copies: 2; dsDNA, one strand shown. In a few lines: as §1

The target in the next test is T3, GST-ANAC055(1-171) (Arabidopsis thaliana, UniProt Q9LDY8 1-171).
T3 sequence: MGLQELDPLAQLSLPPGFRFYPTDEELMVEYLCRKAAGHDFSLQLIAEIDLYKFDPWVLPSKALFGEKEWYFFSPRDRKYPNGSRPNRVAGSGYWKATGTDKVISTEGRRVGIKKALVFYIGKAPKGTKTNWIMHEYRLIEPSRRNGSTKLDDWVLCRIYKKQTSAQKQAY
The note with it: protein: recombinant; tags: GST; chain copies: 2; dsDNA, one strand shown. Put shortly:
as §1

A further test has as its target T4, GST-ATAF1 NAC domain (Arabidopsis thaliana, UniProt Q39013 7-158).
T4 sequence: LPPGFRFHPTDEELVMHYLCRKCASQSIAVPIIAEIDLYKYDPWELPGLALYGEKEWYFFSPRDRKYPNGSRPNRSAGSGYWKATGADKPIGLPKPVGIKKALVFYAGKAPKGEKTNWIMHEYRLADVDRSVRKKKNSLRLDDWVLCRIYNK
The conditions noted are these: protein: recombinant; tags: GST; chain copies: 2; dsDNA, one strand shown. In a few lines: as §1

Test [1] addresses T5, GST-ANAC092(1-285) full length (Arabidopsis thaliana, UniProt Q9FKA0 1-285).
T5 sequence: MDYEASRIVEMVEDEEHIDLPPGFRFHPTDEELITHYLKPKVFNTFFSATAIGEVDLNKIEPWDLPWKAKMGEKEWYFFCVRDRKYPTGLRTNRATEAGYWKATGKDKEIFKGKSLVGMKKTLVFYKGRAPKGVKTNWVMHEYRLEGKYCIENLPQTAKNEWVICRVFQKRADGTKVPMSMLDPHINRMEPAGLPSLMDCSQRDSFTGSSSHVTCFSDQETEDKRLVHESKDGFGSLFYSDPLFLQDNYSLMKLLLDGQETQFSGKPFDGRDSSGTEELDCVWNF
The conditions noted are these: protein: recombinant; tags: GST; chain copies: 2; dsDNA, one strand shown. Put shortly:
as §1

A further test addresses T6, GST-NAP(1-166) (Arabidopsis thaliana, UniProt O49255 1-166).
T6 sequence: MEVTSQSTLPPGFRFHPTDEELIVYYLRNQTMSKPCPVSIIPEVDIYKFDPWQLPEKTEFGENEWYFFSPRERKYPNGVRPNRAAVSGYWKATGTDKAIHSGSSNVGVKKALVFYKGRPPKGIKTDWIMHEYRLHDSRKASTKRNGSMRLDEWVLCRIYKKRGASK
The conditions noted are these: protein: recombinant; tags: GST; chain copies: 2; dsDNA, one strand shown. In a few lines:
as §1

A further test deals with T7, GST-NST2(1-184) (Arabidopsis thaliana, UniProt Q9M274 1-184).
T7 sequence: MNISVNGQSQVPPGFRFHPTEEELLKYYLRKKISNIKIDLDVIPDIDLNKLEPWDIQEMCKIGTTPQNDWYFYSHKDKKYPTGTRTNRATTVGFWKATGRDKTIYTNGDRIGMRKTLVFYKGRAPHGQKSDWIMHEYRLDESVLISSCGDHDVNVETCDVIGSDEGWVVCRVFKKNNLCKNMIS
The conditions noted are these: protein: recombinant; tags: GST; chain copies: 2; dsDNA, one strand shown. Put shortly: as §1

The target in another test is T8, GST-NTL8 NAC domain (Arabidopsis thaliana, UniProt Q9XIN7 14-156).
T8 sequence: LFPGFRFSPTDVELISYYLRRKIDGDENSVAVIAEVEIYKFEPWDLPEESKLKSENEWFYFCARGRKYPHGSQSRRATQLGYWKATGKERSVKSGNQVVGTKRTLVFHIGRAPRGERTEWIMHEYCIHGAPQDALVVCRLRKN
The note with it: protein: recombinant; tags: GST; chain copies: 2; dsDNA, one strand shown. Put shortly: as §1

The target in a further test is T9, GST-SND1(1-203) (Arabidopsis thaliana, UniProt Q9LPI7 1-203).
T9 sequence: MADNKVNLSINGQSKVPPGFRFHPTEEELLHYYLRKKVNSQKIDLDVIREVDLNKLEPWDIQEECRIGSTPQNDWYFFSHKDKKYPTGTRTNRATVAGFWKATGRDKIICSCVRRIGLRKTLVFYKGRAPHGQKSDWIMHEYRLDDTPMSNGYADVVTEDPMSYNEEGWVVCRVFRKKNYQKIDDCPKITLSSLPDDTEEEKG
The note with it: protein: recombinant; tags: GST; chain copies: 2; dsDNA, one strand shown. In a few lines:
as §1

In a further test the target is T10, GST-VND3 NAC domain (Arabidopsis thaliana, UniProt Q9FH59 12-162).
T10 sequence: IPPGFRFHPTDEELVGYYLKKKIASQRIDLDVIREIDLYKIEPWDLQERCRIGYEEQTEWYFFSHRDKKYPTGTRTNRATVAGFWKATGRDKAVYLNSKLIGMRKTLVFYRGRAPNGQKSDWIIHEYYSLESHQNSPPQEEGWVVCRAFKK
The note with it: protein: recombinant; tags: GST; chain copies: 2; dsDNA, one strand shown. In a few lines:
as §1

A further test has as its target T11, GST-VND7 NAC domain (Arabidopsis thaliana, UniProt Q9C8W9 9-158).
T11 sequence: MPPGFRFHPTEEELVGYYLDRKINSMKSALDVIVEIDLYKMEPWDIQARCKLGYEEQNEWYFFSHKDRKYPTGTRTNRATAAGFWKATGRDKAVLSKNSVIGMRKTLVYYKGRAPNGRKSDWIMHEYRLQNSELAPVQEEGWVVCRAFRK
The note with it: protein: recombinant; tags: GST; chain copies: 2; dsDNA, one strand shown. In a few lines: as §1

The next test concerns the target GST-WRKY1(266-371) (Arabidopsis thaliana, UniProt Q9SI37 266-371). The note with it: protein: recombinant; tags: GST; dsDNA, one strand shown. Put shortly: as §1
The target of a further test is GST-NTL6(1-168) (Arabidopsis thaliana, UniProt Q9SCK6 1-168). The note with it: protein: recombinant; tags: GST; chain copies: 2; dsDNA, one strand shown. Put shortly: as §1
Chain of GST-NTL6(1-168) (Q9SCK6 1-168): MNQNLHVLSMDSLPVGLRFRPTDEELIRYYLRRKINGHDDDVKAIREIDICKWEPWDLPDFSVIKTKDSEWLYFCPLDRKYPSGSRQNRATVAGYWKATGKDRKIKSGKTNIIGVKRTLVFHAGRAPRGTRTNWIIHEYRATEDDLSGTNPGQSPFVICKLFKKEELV

Chain of GST-WRKY1(266-371) (Q9SI37 266-371): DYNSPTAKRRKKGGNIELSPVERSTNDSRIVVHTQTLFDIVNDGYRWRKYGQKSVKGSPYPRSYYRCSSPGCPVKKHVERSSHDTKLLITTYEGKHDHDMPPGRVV

Regarding CGTGCACG, the binding signal turned out to be 0.354 E-score with GST-ANAC092(1-176); 0.464 E-score with GST-ANAC019 NAC domain; 0.424 E-score in the test with GST-ANAC055(1-171); 0.304 E-score in the test with GST-ATAF1 NAC domain; 0.418 E-score in test [1]; 0.378 E-score in the test with GST-NAP(1-166). In addition, the binding signal came to 0.221 E-score with GST-NST2(1-184); 0.0868 E-score with GST-NTL8 NAC domain; 0.0947 E-score in the test with GST-SND1(1-203); 0.426 E-score in the test with GST-VND3 NAC domain; 0.391 E-score with GST-VND7 NAC domain; 0.0812 E-score in the test with GST-WRKY1(266-371).

Regarding ATAGCGTG, the binding signal with GST-ANAC092(1-176) came out at 0.464 E-score; in the test with GST-NTL6(1-168) it was 0.0569 E-score; in the test with GST-ANAC019 NAC domain it was 0.174 E-score; with GST-ANAC055(1-171), 0.167 E-score; with GST-ATAF1 NAC domain it was 0.128 E-score; in test [1] it was 0.47 E-score. In addition, the binding signal in the test with GST-NAP(1-166) stood at 0.105 E-score; with GST-NST2(1-184), 0.332 E-score; with GST-SND1(1-203), 0.418 E-score; with GST-VND3 NAC domain, 0.218 E-score; with GST-VND7 NAC domain it was 0.15 E-score.

As for AGTCAAAA, the binding signal amounted to 0.157 E-score with GST-ANAC092(1-176); 0.0721 E-score with GST-ANAC019 NAC domain; 0.234 E-score with GST-ATAF1 NAC domain; 0.0672 E-score in [1]; 0.111 E-score in the test with GST-SND1(1-203); 0.104 E-score in the test with GST-VND3 NAC domain. The binding signal with GST-VND7 NAC domain is 0.0632 E-score; in the test with GST-WRKY1(266-371) it was 0.47 E-score.

As to GTTGACTA, the binding signal in the test with GST-NTL6(1-168) is 0.072 E-score; in the test with GST-ANAC019 NAC domain, 0.079 E-score; in the test with GST-ANAC055(1-171), 0.0652 E-score; in the test with GST-ATAF1 NAC domain, 0.103 E-score; in test [1], 0.133 E-score; in the test with GST-SND1(1-203), 0.062 E-score. Further, the results for the binding signal with GST-VND3 NAC domain, in the test with GST-VND7 NAC domain and with GST-WRKY1(266-371) were 0.158 E-score, 0.0849 E-score and 0.49 E-score, respectively.

For ACACGGAA, the binding signal with GST-ANAC092(1-176) is 0.464 E-score; with GST-NTL6(1-168), 0.0747 E-score; in the test with GST-ANAC019 NAC domain, 0.486 E-score; in the test with GST-ANAC055(1-171), 0.481 E-score; in the test with GST-ATAF1 NAC domain it was 0.376 E-score; in test [1] it was 0.458 E-score. Also, the binding signal in the test with GST-NAP(1-166) was determined as 0.45 E-score; with GST-NST2(1-184), 0.328 E-score; with GST-SND1(1-203) it was 0.057 E-score; with GST-VND3 NAC domain, 0.467 E-score; with GST-VND7 NAC domain it was 0.479 E-score.

For the sequence TAGAGTAA, the binding signal with GST-ANAC092(1-176) was 0.177 E-score; with GST-ANAC055(1-171), 0.0921 E-score; with GST-ATAF1 NAC domain, 0.0567 E-score; in test [1], 0.263 E-score; in the test with GST-NST2(1-184), 0.216 E-score; with GST-NTL8 NAC domain it was 0.065 E-score. The binding signal turned out to be 0.401 E-score with GST-SND1(1-203), 0.117 E-score in the test with GST-VND3 NAC domain, 0.128 E-score with GST-VND7 NAC domain and 0.0876 E-score with GST-WRKY1(266-371).

Take GATTGACC: the binding signal with GST-ANAC092(1-176) was found to be 0.141 E-score; with GST-ANAC055(1-171) it was 0.0576 E-score; in test [1], 0.14 E-score; in the test with GST-SND1(1-203), 0.0705 E-score; with GST-VND3 NAC domain it was 0.138 E-score; with GST-VND7 NAC domain, 0.059 E-score. Also, the binding signal with GST-WRKY1(266-371) was found to be 0.479 E-score.

In the case of ATTGCGTG, the binding signal stood at 0.494 E-score in the test with GST-ANAC092(1-176); 0.466 E-score in the test with GST-ANAC019 NAC domain; 0.452 E-score with GST-ANAC055(1-171); 0.355 E-score with GST-ATAF1 NAC domain; 0.494 E-score in test [1]; 0.458 E-score in the test with GST-NAP(1-166). Further, the binding signal with GST-NST2(1-184) was found to be 0.459 E-score; with GST-NTL8 NAC domain, 0.188 E-score; in the test with GST-SND1(1-203), 0.471 E-score; with GST-VND3 NAC domain, 0.441 E-score; in the test with GST-VND7 NAC domain it was 0.46 E-score; with GST-WRKY1(266-371), 0.0947 E-score.
